From the supplement of paper PMC6555819

Columns and labels:
Experiment in all cases: PBM binding z-score (relative to random genomic background probes); higher = stronger binding; sequences stand for … in GC…GCGATTGACAGCGTAGAATGAAGG
[1] = tested on: FXR:RXRa (NR concentration 270 nM, RXRa partner concentration 90 nM)
Procedure, shortened: (§1)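 Antibodies against each partner of ligand-free nuclear receptor dimers (one per run) detected binding on custom Agilent 4×180K protein-binding microarrays after 1 h incubation. The double-stranded probes had 34-nt variable regions carrying direct-repeat seeds, single-nucleotide variants, half-site ablations and random human genomic background sequences. Binding z-scores, from regression-normalized fluorescence, use the random background probes as reference.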

[2] = tested on: LXRa:RXRa (NR concentration 270 nM, RXRa partner concentration 90 nM)
Procedure, shortened: as §1

[3] = tested on: LXRa homodimer (NR concentration 270 nM)
Procedure, shortened: as §1

[4] = tested on: LXRb:RXRa (NR concentration 270 nM, RXRa partner concentration 90 nM)
Procedure, shortened: as §1

[5] = tested on: LXRb homodimer (NR concentration 270 nM)
Procedure, shortened: as §1

[6] = tested on: PPARa:RXRa (NR concentration 270 nM, RXRa partner concentration 90 nM)
Procedure, shortened: as §1

[7] = tested on: PPARg:RXRa (NR concentration 180 nM, RXRa partner concentration 90 nM)
Procedure, shortened: as §1

[8] = tested on: PPARg:RXRa 270nM:90nM, anti-RXR (NR concentration 270 nM, RXRa partner concentration 90 nM)
Procedure, shortened: as §1

[9] = tested on: PPARg:RXRa 30nM:10nM, anti-RXR (NR concentration 30 nM, RXRa partner concentration 10 nM)
Procedure, shortened: as §1

[10] = tested on: PPARg:RXRa 90nM:30nM, anti-RXR (NR concentration 90 nM, RXRa partner concentration 30 nM)
Procedure, shortened: as §1

[11] = tested on: PPARg:RXRa DBDmut IVT, anti-RXR (DBD mutation: RXRa K156A/R161A, NR concentration 270 nM, RXRa partner concentration 90 nM)
Procedure, shortened: as §1

[12] = tested on: PPARg:RXRa IVT, anti-PPARg (NR concentration 270 nM, RXRa partner concentration 90 nM)
Procedure, shortened: as §1

[13] = tested on: PPARg DBDmut:RXRa IVT, anti-PPARg (DBD mutation: PPARg1 K132A/R137A, NR concentration 270 nM, RXRa partner concentration 90 nM)
Procedure, shortened: as §1

[14] = tested on: PPARg DBDmut IVT, anti-PPARg (DBD mutation: PPARg1 K132A/R137A, NR concentration 270 nM)
Procedure, shortened: as §1

[15] = tested on: PPARg homodimer (NR concentration 180 nM)
Procedure, shortened: as §1

[16] = tested on: PXR:RXRa (NR concentration 270 nM, RXRa partner concentration 90 nM)
Procedure, shortened: as §1

[17] = tested on: PXR homodimer (NR concentration 270 nM)
Procedure, shortened: as §1

[18] = tested on: RARa:RXR (NR concentration 270 nM, RXRa partner concentration 90 nM)
Procedure, shortened: as §1

[19] = tested on: RARa homodimer (NR concentration 270 nM)
Procedure, shortened: as §1

[20] = tested on: RARb:RXRa (NR concentration 270 nM, RXRa partner concentration 90 nM)
Procedure, shortened: as §1

| Sequence | PBM binding z-score [1] | PBM binding z-score [2] | PBM binding z-score [3] | PBM binding z-score [4] | PBM binding z-score [5] | PBM binding z-score [6] | PBM binding z-score [7] | PBM binding z-score [8] | PBM binding z-score [9] | PBM binding z-score [10] | PBM binding z-score [11] | PBM binding z-score [12] | PBM binding z-score [13] | PBM binding z-score [14] | PBM binding z-score [15] | PBM binding z-score [16] | PBM binding z-score [17] | PBM binding z-score [18] | PBM binding z-score [19] | PBM binding z-score [20] |
| --- | --- | --- | --- | --- | --- | --- | --- | --- | --- | --- | --- | --- | --- | --- | --- | --- | --- | --- | --- | --- |
| CCGACTGGGGCAGAAAGGTCACCATACCATCCGG | 3.52 | 3.99 | 1.97 | 3.56 | -0.936 | 4.65 | 4.35 | 5.18 | 3.05 | 4.59 | 1.91 | 3.29 | -0.398 | -0.64 | 4.46 | 5.07 | 0.611 | 6.06 | 2.92 | 4.39 |
| ATCCCTAGGTAAGACTCAGTTCAGTGAAGAACGC | 0.273 | 0.364 | 0.479 | 0.29 | 0.516 | -0.0282 | 0.0747 | -0.195 | -0.259 | -0.0563 | 0.0897 | -0.242 | -0.265 | 0.674 | 0.578 | 1.06 | 1.32 | 0.256 | 0.532 | 0.244 |
| TCATGTAGATCAAGCAGGTTAAGAAAGCCTGAGT | 0.865 | 0.684 | -0.0467 | 0.774 | -0.523 | 0.929 | -0.116 | 1.74 | 3.28 | 2.36 | 2.01 | 0.466 | 0.49 | 0.274 | 0.552 | 0.746 | 0.293 | 0.72 | -0.363 | -0.0113 |
| CCTACTGGGCCATTCGGAGGTCATTGATCATATG | 1.8 | 2.8 | 4.71 | 2.59 | -0.128 | 3.01 | 1.38 | 2.45 | 0.304 | 1.27 | 4.18 | 3.88 | -0.0532 | -0.182 | 1.81 | 3.79 | 2.38 | 3.45 | -0.323 | 2.54 |
| AGAATGAGGTTATTCAGATCAGGGAATTGCGGTC | 2.47 | 1.98 | 0.596 | 1.51 | 0.0526 | 3.31 | 1.58 | 1.96 | 0.851 | 1.27 | 3.18 | 2.64 | 0.879 | 0.0193 | 0.501 | 1.8 | 0.717 | 1.98 | 0.495 | 1.68 |
| ATCTCTAGGTAAAAGATCAGTGAATCCCGAGGAT | 0.18 | -0.223 | 0.0922 | -0.31 | 0.167 | 2.45 | 4.48 | 5.32 | 4.13 | 5.66 | 2.47 | 2.26 | 1.02 | 0.762 | 0.847 | -0.177 | -0.245 | 0.0916 | 0.407 | -0.0842 |
| AGAACGAGGGCAATGATTTGATAGCACGGGTGGC | 0.321 | 0.43 | -0.337 | 0.168 | -0.65 | 1.41 | 1.57 | 0.787 | 0.29 | 0.557 | 3.4 | 2.89 | 0.782 | 0.14 | 0.437 | 0.447 | 0.328 | 0.36 | 0.605 | 1.95 |
| AATCCAGGGTCACTAGGCCAGAGTAGGTACGAAT | 5.69 | 4.8 | 0.376 | 3.92 | 0.621 | 5.78 | 7.8 | 6.61 | 3.93 | 5.73 | 3.69 | 5.76 | 1.17 | 1.11 | 2.8 | 3.49 | 0.164 | 4.74 | 0.405 | 4.36 |
| AGAACGAGGGCAATGTGTTGATAGCACGGGTGGC | 0.748 | 0.456 | -0.316 | 0.0585 | -0.324 | 1.47 | 1.55 | 1.19 | 0.0423 | 0.712 | 3.49 | 2.88 | 0.318 | -0.0765 | 0.0511 | 0.325 | 0.276 | 0.248 | -0.364 | 2.05 |
| TTACCAAGGTGAGCTGAGGTCGTTGTTCCAACTC | 1.49 | 1.3 | -0.412 | 0.784 | -1.32 | 1.75 | -0.301 | 1.01 | -0.393 | 0.445 | 1.27 | 2.01 | -0.911 | -0.688 | -0.161 | 5 | 0.345 | 2.16 | -0.978 | 1.79 |
| AGAATGAGGCTATACGTAGATCAGGGAAGAAAGT | -0.393 | -0.526 | -0.213 | -0.708 | -0.243 | 0.0162 | 0.801 | 0.267 | 0.101 | 0.251 | 1.49 | 0.333 | 0.633 | 0.637 | -0.215 | -0.274 | -0.0563 | -0.0968 | -0.0794 | 0.153 |
| TCTAGTTGGTCACGGAGGCCACACACGACGGGTA | 0.758 | 0.488 | -0.0408 | -0.0226 | -0.0385 | 1.02 | 1.19 | 1.94 | 3.1 | 2.46 | 2.18 | 2.47 | 0.779 | 0.634 | 0.778 | 0.694 | 0.425 | 0.748 | 0.249 | 2.16 |
| TCTAGTTGGCCACGGAGGTCACACACGACGGGTA | 2.71 | 2.79 | 1.39 | 3.2 | 0.0016 | 3.68 | 2.32 | 2.96 | 2.82 | 2.84 | 1.59 | 2.78 | 1.61 | 0.255 | 2.19 | 4.03 | 0.788 | 3.94 | 0.587 | 3.35 |
